The whole screen tested about 330,000 compounds, of which about 1,900 (0.58%) were called active. Roughly 4% stayed inconclusive and do not appear here. No stated cut-off is given here; in the data, inconclusive means inhibition above about 70% without an active follow-up result; inactive means below that. Only a sample is shown. Measured potencies and affinities stand elsewhere.
Assay: M. tuberculosis growth inhibition, HTS (AID 449762);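 further: bacterial growth assessed after seven days of incubation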
Conditions: M. tuberculosis H37Rv growth inhibition, 7H9 media; at 25 µM; active compounds read high

Compound | inhibition
COc1cc(-c2c(C#N)c(=O)[nH]c3c2c(C)nn3-c2ccccc2)ccc1O | 51.3% (inactive)
Cc1nn(-c2ccc(F)cc2)c2nc(N)c(C#N)c(-c3ccc(O)c(O)c3)c12 | 1.53% (inactive)
O=C1c2ccc([N+](=O)[O-])cc2S(=O)(=O)N1Cc1ccccc1 | -6.93% (inactive)
CCc1noc(C)c1C(=O)Nc1nc(-c2cc(C)ccc2C)c(C)s1 | -0.88% (inactive)
CCc1noc(C)c1C(=O)Nc1nc2ccc(F)cc2s1 | 68.5% (inactive)
CC(=NCc1ccc2c(c1)OCO2)c1c(O)[nH]c(=O)[nH]c1=O | -12.3% (inactive)
CC(=NCc1cccnc1)C1=C(O)c2ccccc2C1=O | -1.08% (inactive)
CCn1c(=O)c2cc(C(=O)NCCC(C)C)sc2c2ccccc21 | 9.29% (inactive)
O=C(Cn1nnc2ccccc21)c1cccc([N+](=O)[O-])c1 | -4.83% (inactive)
CN(C(=O)c1ccc(-c2ccccc2)cc1)C1CCCCC1 | 53.6% (inactive)
CCOc1ccc(NS(=O)(=O)c2ccc(C(=O)N(C)CC(=O)Nc3ccc(C)cc3)cc2)cc1 | 56.7% (inactive)
CCCSc1ccc(-c2nn(-c3ccccc3)cc2/C=C(/C#N)C(=O)NCCCOC)cc1 | -1.57% (inactive)
CCSc1ccc(-c2nn(-c3ccccc3)cc2/C=C(/C#N)C(=O)NCCCOC)cc1 | 6.88% (inactive)
O=C(N/N=C(\CC(=O)c1cccs1)C(F)(F)F)c1cccnc1 | -1.08% (inactive)
O=C(N/N=C(/CC(=O)c1cccs1)C(F)(F)F)c1ccc(O)cc1 | 33.1% (inactive)
CC(C)Nc1nc(NC(C)C)nc(OCCOC(=O)c2ccccc2)n1 | 2.84% (inactive)
CCOC(=O)[C@@H]1[C@H]2COc3cc(OC)ccc3[C@@H]2N2C(=O)N(c3ccc(C(F)(F)F)cc3)C(=O)[C@]12C | 1.49% (inactive)
CCOC(=O)[C@@H]1[C@H]2COc3cc(OC)ccc3[C@H]2N2C(=O)N(c3ccc(C(F)(F)F)cc3)C(=O)[C@@]12C | 6.64% (inactive)
O=C(CC1SC(=O)N(c2ccccc2)C1=O)Nc1ccc(Cl)cc1 (configuration not stated) | -2.72% (inactive)
O=C(NN=C1CCCC1)c1cccc(Br)c1 | 8.38% (inactive)
O=C(N/N=C1\CCCc2ccccc21)c1cccc(Br)c1 | 17.8% (inactive)
O=C(Nc1ccc(Nc2ccccc2)cc1)C1CC1 | 0.68% (inactive)
O=C(Nc1ccc(N2CCOCC2)cc1)C1CC1 | -20.2% (inactive)

Compound | inhibition
CC(C)(C)c1ccc(OCCC(=O)NNC(=O)c2ccccc2)cc1 | -10.6% (inactive)
O=C(COc1ccc([N+](=O)[O-])cc1)N(Cc1cccs1)C1CCS(=O)(=O)C1 (configuration not stated) | -4.33% (inactive)
COc1ccccc1N1CCN(S(=O)(=O)CCNC(=O)CC2CCCCC2)CC1 | -4.01% (inactive)
COCCNC(=O)C(c1ccc(C)cc1)N(C(=O)C(=O)NC1CCCC1)c1ccc2c(c1)OCCO2 (configuration not stated) | 0.7% (inactive)
COCCNC(=S)N/N=C(\C)c1ccc(OC(F)F)cc1 | 2.04% (inactive)
COCCNC(=S)N/N=C(\C)c1ccc(O)cc1 | -0.19% (inactive)
O=C(Nc1ccccc1-c1nc2ccccc2[nH]1)c1sc2ccccc2c1Cl | 8.98% (inactive)
CCN1CCN(Cc2ccc(NC(=O)c3ccc(C)c(NC(=O)c4ccc5n[nH]nc5c4)c3)cc2C(F)(F)F)CC1 | 4.3% (inactive)
CCN1CCN(Cc2ccc(NC(=O)c3ccc(C)c(NC(=O)c4ccnnc4)c3)cc2C(F)(F)F)CC1 | -1.41% (inactive)
COC(=O)c1cc(NC(=O)Cc2ccc(OC)cc2)cc(C(=O)OC)c1 | -3.89% (inactive)
CC1CCC(NC(=O)COC(=O)C2=NN(c3ccccc3)C(=O)CC2)CC1 (configuration not stated) | 1.24% (inactive)
COc1cccc2cc(C(=O)Nc3ccc(S(=O)(=O)NCC4CCCO4)cc3)c(=O)oc12 (configuration not stated) | 1.32% (inactive)
Cc1ccccc1C(=O)/C(C#N)=N/Nc1c(C)n(C)n(-c2ccccc2)c1=O | -1.13% (inactive)
O=C(/C=C/c1c(F)cccc1Cl)Nc1ccncc1 | 9.18% (inactive)
O=C(Nc1ccc(OC(F)(F)F)cc1)c1ccc2nccnc2c1 | 66.2% (inactive)
O=C(Nc1ccc(OC(F)(F)F)cc1)c1ccc2nc[nH]c2c1 | 41.2% (inactive)
S=C(NCCC(c1ccccc1)c1ccccc1)Nc1ccc(Cl)cc1 | 1.85% (inactive)
O=c1cc(N2CCOCC2)cnn1-c1ccccc1 | 14.3% (inactive)
O=S(=O)(Nc1ccccc1)c1ccc(S(=O)(=O)N2CCCC2)cc1 | -1.05% (inactive)
Nc1ncc([N+](=O)[O-])s1 | -0.165% (inactive)
O=[N+]([O-])c1cc(-c2ncccn2)cs1 | 0.84% (inactive)
CCn1nnc(-c2ccccc2NS(=O)(=O)c2ccc(S(=O)(=O)N(C)C3CCCCC3)cc2)n1 | 2.36% (inactive)
N#Cc1ccccc1COC(=O)CCC(=O)c1cccs1 | 5.44% (inactive)

Compound | inhibition
c1ccc2c(CNc3ccc(CNc4ncn[nH]4)cc3)cccc2c1 | 1.09% (inactive)
C/C(=N\NC(=O)c1c[nH]c2ccccc12)c1ccco1 | 19.6% (inactive)
C/C(=N/NC(=O)c1ccccn1)c1ccncc1 | 39.2% (inactive)
COc1ccc(CN2CCC(Oc3ccc(C(=O)NCc4ccccn4)cc3)CC2)c(F)c1 | -12.3% (inactive)
CCOc1ccc(NC(=O)NC2CCCc3ccccc32)cc1 (configuration not stated) | -11.3% (inactive)
Cc1cc2c(N)cccc2nn1 | -2.97% (inactive)
Cc1cnnc2ccc3c(no[n+]3[O-])c12 | 0.29% (inactive)
Cc1ccc(-n2c(CSc3nc(C)cc(C)n3)n[nH]c2=S)cc1 | -6.43% (inactive)
N#Cc1c(N)nc2c(c1-c1ccc(Br)s1)CCCC2 | 0.77% (inactive)
Cc1ccc(C)c(NC(=O)CN(C)C(=O)[C@@H](NC(N)=O)C(C)C)c1 | 1.17% (inactive)
OC[C@H]1O[C@@H](n2cnc3c(NC4CCCC4)ncnc32)[C@H](O)[C@@H]1O | -4.16% (inactive)
OCC1OC(n2cnc3c(NC4CCCC4)ncnc32)C(O)C1O (configuration not stated) | -0.62% (inactive)
COc1cc(/C=C\C(=O)NCc2ccc3[nH]c(C)cc3c2)cc(OC)c1OC | -3.67% (inactive)
COc1ccc(-n2nnc3c(=O)n(CC(=O)N4CCC(Cc5ccccc5)CC4)cnc32)cc1 | -2.79% (inactive)
O=C(Cn1cnc2c(nnn2-c2ccccc2)c1=O)N1CCC(Cc2ccccc2)CC1 | -6.42% (inactive)
CCc1ccc(C(=O)COC(=O)C(CCSC)NC(=O)C23CC4CC(CC(C4)C2)C3)cc1 (configuration not stated) | 1.72% (inactive)
CCCCNC(=S)N(C)/N=C/c1c(F)cccc1F | -1.55% (inactive)
CCCCNC(=S)N(C)/N=C/c1ccccc1F | 7.41% (inactive)
CCCC[C@@H]1CN=C(N)N1CCc1cc(C(F)(F)F)cc(C(F)(F)F)c1 | 4.85% (inactive)
FC(F)(F)c1cc(CCN2C(=S)NC[C@@H]2CC2CCCCC2)cc(C(F)(F)F)c1 | -2.31% (inactive)
COc1ccccc1CC(=O)NC1CCCCCC1 | -3.92% (inactive)
CC1CCCCC1NC(=O)Cn1c(CN2CCCCC2)nc2ccccc2c1=O (configuration not stated) | 5.05% (inactive)
COc1ccc(N2C(=O)CC(NNC(=O)c3cc(C)oc3C)C2=O)cc1 (configuration not stated) | -4.63% (inactive)

Compound | inhibition
NC1=CC(=O)c2cccc3cccc1c23 | -0.47% (inactive)
O=C1C(=O)c2cccc3cccc1c23 | 3.34% (inactive)
COc1cc2c(cc1NC(=O)COC(=O)CNS(=O)(=O)c1ccc(C)cc1)oc1ccccc12 | 20.6% (inactive)
Cc1ccc(C)c(NC(=O)CCNS(=O)(=O)c2ccc3[nH]c(=O)oc3c2)c1 | -1.71% (inactive)
CC1(c2ccc(Cl)cc2)NC(=O)N(CC(=O)c2ccc3c(c2)OCO3)C1=O (configuration not stated) | -11.1% (inactive)
CC1(c2ccc(OC(F)F)cc2)NC(=O)N(CC(=O)Nc2ccc3c(c2)OCO3)C1=O (configuration not stated) | 1.98% (inactive)
CCN(CC(=O)Nc1ccccc1C(=O)OC)S(=O)(=O)c1ccccc1 | -8.58% (inactive)
Cc1nc(-c2nnc(SCC(=O)Nc3cc(Cl)cc(Cl)c3)n2C)cs1 | -8.27% (inactive)
CC1CCCCN1C(=O)C1CCN(S(=O)(=O)c2ccc(-n3cnnn3)cc2)CC1 (configuration not stated) | -3.02% (inactive)
COc1ccc(OC)c2[nH]c(=O)c(CCNC(=O)c3ccc(Br)o3)cc12 | -4.84% (inactive)
Cc1cc(=O)oc2cc(OCC(=O)N3CCN(C(=O)C4COc5ccccc5O4)CC3)c(Cl)cc12 (configuration not stated) | 68.3% (inactive)
Cc1cc(=O)oc2cc(OCC(=O)N3CCN(C(=O)C4COc5ccccc5O4)CC3)ccc12 (configuration not stated) | 5.34% (inactive)
O=C(NCCN1CCOCC1)C1CCCN(S(=O)(=O)c2ccc(F)cc2)C1 (configuration not stated) | -1.03% (inactive)
NNC(=O)C1=NOC(CNc2ncc(C(F)(F)F)cc2Cl)C1 (configuration not stated) | -0.88% (inactive)
CC(=O)C1=NOC(CNc2ncc(C(F)(F)F)cc2Cl)C1 (configuration not stated) | -4.07% (inactive)
O=c1[nH]c2cc(Cl)ccc2n(CCNc2ncc(C(F)(F)F)cc2Cl)c1=O | -0.44% (inactive)
O=c1c2nncn2c2cc(C(F)(F)F)ccc2n1CCNc1ncc(C(F)(F)F)cc1Cl | -1.6% (inactive)
Cc1nnc(SCc2c(Cl)cccc2Cl)s1 | 7.37% (inactive)
O=C(C1CCCN(c2ncnc3c2nc2n3CCCCC2)C1)N1CCN(c2ccc(F)cc2)CC1 (configuration not stated) | 23.2% (inactive)
O=C(C1CCCN(c2ncnc3c2nc2n3CCCCC2)C1)N1CCN(c2ccccc2)CC1 (configuration not stated) | 6.98% (inactive)
COc1cc2c(cc1NC(=O)Cc1ccc(C)cc1)oc1ccccc12 | -1.99% (inactive)
CCOP(=O)(OCC)C(NC(=O)c1ccccc1)=C(Cl)Cl | -0.5% (inactive)
CCOc1ccccc1/C=C(/NC(=O)c1ccccc1)C(=O)N1CCCCC1 | 4.77% (inactive)
